What all share (design): species or system human, MV4-11 + K-562 + COLO205 + SK-N-BE2 + OVCAR-8
Assay [1] relates to DDR1. Particulars: read-out: apparent Kd, n = 1.
Assay [2] deals with JAK2. Particulars: read-out: apparent Kd; compound concentrations:100 nM and 1000 nM (sheet 'Samples'); n = 1.
Assay [3] has as its system PIK3CA. Particulars: read-out: apparent Kd; compound concentrations:100 nM and 1000 nM (sheet 'Samples'); n = 1.
Assay [4] deals with PIK3CD. Particulars: read-out: apparent Kd, n = 1.
For assay [5], the system named is RET. Particulars: read-out: apparent Kd; compound concentrations:100 nM and 1000 nM (sheet 'Samples'); n = 1.
In assay [6] the test system is CSNK1D. Particulars: read-out: apparent Kd; compound concentrations: 100 nM and 1000 nM (sheet 'Samples'), CATDS: 7.6983160773696893E-2; n = 1.
In assay [7] the test system is CSNK1E. Particulars: read-out: apparent Kd; compound concentrations: 100 nM and 1000 nM (sheet 'Samples'), CATDS: 7.2450949047452695E-2; n = 1.
Assay [8] concerns MAPK14. Particulars: read-out: apparent Kd; compound concentrations: 100 nM and 1000 nM (sheet 'Samples'), CATDS: 9.6688337398944404E-2; n = 1.
Assay [9] concerns NLK. Particulars: read-out: apparent Kd; compound concentrations: 100 nM and 1000 nM (sheet 'Samples'), CATDS: 9.9124712412078902E-2; n = 1.
The subject of assay [10] is PKN3. Particulars: read-out: apparent Kd; compound concentrations: 100 nM and 1000 nM (sheet 'Samples'), CATDS: 0.57773444025704901; n = 1.
Assay [11] concerns RIPK2. Particulars: read-out: apparent Kd; compound concentrations: 100 nM and 1000 nM (sheet 'Samples'), CATDS: 0.16475470795078001; n = 1.
For assay [12], the system named is SPR. Particulars: read-out: apparent Kd; compound concentrations: 100 nM and 1000 nM (sheet 'Samples'), CATDS: 9.9495378731818698E-2; n = 1.
For assay [13], the system named is TESK2. Particulars: read-out: apparent Kd; compound concentrations: 100 nM and 1000 nM (sheet 'Samples'), CATDS: 7.5715174552883194E-2; n = 1.
Assay [14] has as its system TGFBR2. Particulars: read-out: apparent Kd; compound concentrations: 100 nM and 1000 nM (sheet 'Samples'), CATDS: 8.5739105668182394E-2; n = 1.
Assay [15] concerns TP53RK. Particulars: read-out: apparent Kd; compound concentrations: 100 nM and 1000 nM (sheet 'Samples'), CATDS: 9.9453344807386698E-2; n = 1.
Assay [16] concerns CSNK2A2. Particulars: read-out: apparent Kd, compound concentrations: 100 nM and 1000 nM (sheet 'Samples'), n = 1.
The subject of assay [17] is T1, DJA1.
T1 construct: gene DNAJA1
Particulars: read-out: apparent Kd, compound concentrations: 100 nM and 1000 nM (sheet 'Samples'), n = 1.

In assay [18] the test system is FLT4. Particulars: read-out: apparent Kd; compound concentrations: 100 nM and 1000 nM (sheet 'Samples'), CATDS: 0.41854797783311298; n = 1.
Assay [19] deals with NQO2. Particulars: read-out: apparent Kd; compound concentrations: 100 nM and 1000 nM (sheet 'Samples'), CATDS: 0.17633941136765999; n = 1.
The subject of assay [20] is DDR2. Particulars: read-out: apparent Kd, n = 1.
Assay [21] relates to CSNK2A1;CSNK2A3. Particulars: read-out: apparent Kd, compound concentrations: 100 nM and 1000 nM (sheet 'Samples'), n = 1.
Assay [22] relates to FYN. Particulars: read-out: apparent Kd; compound concentrations: 100 nM and 1000 nM (sheet 'Samples'), CATDS: 8.5832491833895103E-2; n = 1.
Assay [23] has as its system PRKD1. Particulars: read-out: apparent Kd; compound concentrations: 100 nM and 1000 nM (sheet 'Samples'), CATDS: 0.12301509267520799; n = 1.
Assay [24] concerns PRKD2. Particulars: read-out: apparent Kd; compound concentrations: 100 nM and 1000 nM (sheet 'Samples'), CATDS: 0.237501197916752; n = 1.
Assay [25] concerns PRKD3. Particulars: read-out: apparent Kd; compound concentrations: 100 nM and 1000 nM (sheet 'Samples'), CATDS: 0.165514181456969; n = 1.
For assay [26], the system named is GAK. Particulars: read-out: apparent Kd; compound concentrations: 100 nM and 1000 nM (sheet 'Samples'), CATDS: 0.30476726939930399; n = 1.
The test system of assay [27] is MAPK9. Particulars: read-out: apparent Kd; compound concentrations: 100 nM and 1000 nM (sheet 'Samples'), CATDS: 0.27430209396639399; n = 1.
Assay [28] has as its system TTK. Particulars: read-out: apparent Kd; compound concentrations: 100 nM and 1000 nM (sheet 'Samples'), CATDS: 0.21902937280851401; n = 1.
Assay [29] deals with EGFR. Particulars: read-out: apparent Kd; compound concentrations: 100 nM and 1000 nM (sheet 'Samples'), CATDS: 7.48044992603729E-2; n = 1.
In assay [30] the test system is HCK. Particulars: read-out: apparent Kd; compound concentrations: 100 nM and 1000 nM (sheet 'Samples'), CATDS: 0.11641359939997301; n = 1.
The test system of assay [31] is LYN. Particulars: read-out: apparent Kd; compound concentrations: 100 nM and 1000 nM (sheet 'Samples'), CATDS: 9.0520394407802393E-2; n = 1.
For assay [32], the system named is MAPK11. Particulars: read-out: apparent Kd; compound concentrations: 100 nM and 1000 nM (sheet 'Samples'), CATDS: 7.53995695049028E-2; n = 1.
Assay [33] has as its system RIPK3. Particulars: read-out: apparent Kd; compound concentrations: 100 nM and 1000 nM (sheet 'Samples'), CATDS: 9.4746109979172405E-2; n = 1.
The subject of assay [34] is TAOK3. Particulars: read-out: apparent Kd; compound concentrations: 100 nM and 1000 nM (sheet 'Samples'), CATDS: 7.5717255281347595E-2; n = 1.
Assay [35] relates to TNK1. Particulars: read-out: apparent Kd; compound concentrations: 100 nM and 1000 nM (sheet 'Samples'), CATDS: 0.107193891906807; n = 1.
The test system of assay [36] is YES1. Particulars: read-out: apparent Kd; compound concentrations: 100 nM and 1000 nM (sheet 'Samples'), CATDS: 0.13069382201385599; n = 1.
Setting [37] is: compound concentrations:100 nM and 1000 nM (sheet 'Samples').

Read-outs that look alike come from different tables or passages of the source.

Take `CN1CCN(CCNc2nc3cc(Oc4ccc(NC(=O)Nc5cc(C(F)(F)F)ccc5F)cc4)ccc3[nH]2)CC1.CN1CCN(CCNc2nc3cc(Oc4ccc(NC(=O)Nc5cc(C(F)(F)F)ccc5F)cc4)ccc3[nH]2)CC1.Cl.Cl` [GW768504A]: the potency estimated from few doses is 584 nM in assay [1] (setting [37]); 634 nM in assay [2]; 230 nM in [3]; 97.4 nM in [4] (setting [37]); 1080 nM in [5].

For `CN(C)CCN(C)C(=O)c1cc(-c2ccncc2)c(-c2ccc(Cl)c(O)c2)o1` [SB-710397_KCGS], the potency estimated from few doses in assay [6] was 1400 nM; in assay [7], 1720 nM; in assay [8], 748 nM; in assay [9], 705 nM; in assay [10] it was 30.8 nM; in assay [11] it was 247 nM. The potency estimated from few doses in assay [12] was 698 nM; in assay [13], 1480 nM; in [14], 1020 nM; in [15], 699 nM.

Turning to `CCS(=O)(=O)c1ccc(OC)c(Nc2ncc(-c3ccc(F)cc3)o2)c1.Cl` [GW591947A], the potency estimated from few doses in [16] (CATDS: 0.17401411869460601) was 1860 nM; in assay [17] (CATDS: 0.455945316982168) it was 131 nM; in [18], 152 nM; in assay [19] it was 1750 nM.

Regarding `Cc1cn(-c2cc(NC(=O)c3ccc4c(c3)CN(c3cncnc3)C[C@@H]4C)cc(C(F)(F)F)c2)cn1` [D2202-1], the results for the potency estimated from few doses in assay [1] (setting [37]) and in assay [20] (setting [37]) were 494 nM and 915 nM, respectively.

Take `COC(=O)Nc1nc2cc(Oc3ccc(NC(=O)Nc4ccccc4)cc3)ccc2[nH]1.Cl` [GW694590A]: the potency estimated from few doses is 426 nM in [1] (compound concentrations: 100 nM and 1000 nM (sheet 'Samples'), CATDS: 0.58971878257752297); 799 nM in assay [20] (compound concentrations: 100 nM and 1000 nM (sheet 'Samples'), CATDS: 0.43397569756313797).

As to `Cn1cc(-c2ccc3c(c2)CCN3C(=O)Cc2cccc(C(F)(F)F)c2)c2c(N)ncnc21` [GSK2606414A], the potency estimated from few doses in [1] (setting [37]) is 1550 nM.

For `COC(=O)Nc1nc2cc(Oc3ccc(NC(=O)Nc4cc(F)ccc4F)cc3)ccc2[nH]1.Cl` [GW701424A], the potency estimated from few doses in assay [1] (setting [37]) is 242 nM; in assay [20] (setting [37]) it was 1120 nM; in assay [4] (setting [37]), 11.2 nM.

Consider `Cc1cccc(-c2nc(Nc3ccc4[nH]nnc4c3)c3ccccc3n2)n1` [GW867587X], for which the potency estimated from few doses in assay [21] (CATDS: 0.129612529480612) was 199 nM; in assay [16] (CATDS: 0.107908062412964), 369 nM; in assay [22] it was 1180 nM; in assay [4] (compound concentrations: 100 nM and 1000 nM (sheet 'Samples'), CATDS: 0.50363081174980595) it was 13.2 nM; in assay [23], 233 nM; in assay [24] it was 47 nM. Moreover, the potency estimated from few doses in [25] was 103 nM.

Regarding `CNc1nc(Nc2ccc(C(=O)N3CCOCC3)cc2OC)ncc1Cl` [HG-10-102-01], the potency estimated from few doses in assay [21] (CATDS: 0.22184782024324001) is 2220 nM; in [26] it was 1180 nM; in assay [27], 1430 nM; in assay [28] it was 2290 nM.

Take `O=C(Nc1cccc(-c2nn3ncccc3c2-c2ccnc(Nc3ccccc3)n2)c1)c1c(F)cccc1F` [GSK198271A]: the potency estimated from few doses in assay [1] (compound concentrations: 100 nM and 1000 nM (sheet 'Samples'), CATDS: 0.101729312677661) was 711 nM; in assay [17] (CATDS: 0.31646295058989898), 111 nM; in [29], 1600 nM; in [30] it was 537 nM; in assay [31], 933 nM; in [32], 1560 nM. For the same molecule, the potency estimated from few doses in assay [33] was 836 nM; in assay [34], 1540 nM; in assay [35] it was 635 nM; in assay [36] it was 431 nM.

The values are drawn from publication PMC11062922 (Nature Chemical Biology, 2023).
